In the experiment the test system is primary human hepatic stellate cells (donor 1). Description: scaled lipid accumulation score (0 = DMSO-like, 1 = nortriptyline-like); higher = stronger HSC inactivation (lipid re-accumulation), active = hit call of the paper. The conditions noted are these: 48 h.
Setting [1] is: library stock concentration: 10 mM.
Where [2] appears, read: library stock concentration: 80 uM.
Setting [3] is: library stock concentration: 400 uM.
Setting [4] is: library stock concentration: 2 mM.
Setting [5] is: library stock concentration: 1 mM.
Where [6] appears, read: library stock concentration: 3.33 mM.

Several values for one entry are separate records, joined by “and”; a condition that tells them apart may be missing. Identical values can stand only once. Counter-ions that a name gives are not always drawn. About 620 (11%) of roughly 5,800 compounds showed activity. The sample holds actives, similar compounds and a random draw of the others, so the mix is not that of the screen. A number with no mark means an inactive call.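 The calls were made as follows: active = score above a cut-off or among the top three wells of a plate; in these data no inactive exceeds 0.85.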 A value given as a limit tells only on which side of the number the result lay.

Experimental findings from the supplement of paper PMC9135407 are described below.

On to `C[N+](C)(C)CCOP(=O)(O)OP(=O)([O-])OC[C@H]1O[C@@H](n2ccc(N)nc2=O)[C@H](O)[C@@H]1O` [Cytidine 5'-diphosphocholine sodium salt hydrate], for which the “scaled lipid accumulation score” value under setting [1] is at most -0.07. The same measure, in the same setting: for `C[N+](C)(C)CCOP(=O)(O)OP(=O)([O-])OC[C@H]1O[C@@H](n2ccc(N)nc2=O)[C@H](O)[C@@H]1O` [Citicoline] the value was at most -0.027; for `CO[C@H]1C=C[C@@]23c4cc5c(cc4CN(C[C@@H]2O)[C@H]3C1)OCO5` [Crinamine], 0.74.

Consider `Cc1ccc(Nc2cc(-c3cccc(N4C(=O)c5ccccc5C4=O)c3)ncn2)cc1NS(C)(=O)=O`, for which the “scaled lipid accumulation score” value runs as follows: under setting [2], 0.083; under setting [3], at most -0.016; under setting [4], at most -0.016; under setting [1], 0.08. Take `CCCCCC(O)/C=C/C1C(O)CC(O)C1CCCCC(CC(=O)O)OC` (stereo not drawn) [3-methoxy Prostaglandin F1.alpha.]: the “scaled lipid accumulation score” value under setting [5] is at most 0. Same read-out and setting: for `CCCCCCCCCCCCCCC(=O)N[C@H]1CCOC1=O` [N-pentadecanoyl-L-Homoserine lactone] the value was at most 0. With `c1ccc2c(c1)CCC[C@H]2Nc1nc2ccccc2[nH]1` [NS8593 hydrochloride], under setting [1], the “scaled lipid accumulation score” value was 0.362. As for `CCCCNC(=O)NS(=O)(=O)c1ccc(CO)cc1` [4-hydroxy Tolbutamide], the “scaled lipid accumulation score” value under setting [5] was 0.012. Take `COc1ccc(NS(=O)(=O)c2sc3ccc(Cl)cc3c2C)cc1N1CCNCC1` [listing 1 of 2 here]: under setting [1], the “scaled lipid accumulation score” value is 1.31 (active). Same read-out and setting: for `COc1ccc(NS(=O)(=O)c2ccc(I)cc2)cc1N1CCN(C)CC1` the value was 0.604. For `COc1ccc(NS(=O)(=O)c2sc3ccc(Cl)cc3c2C)cc1N1CCNCC1` [listing 2 of 2 here], under setting [6], the “scaled lipid accumulation score” value was 0.383. As for `CCCCCCCCCCCCCCCCCCCCCC(=O)NCCO` [Docosanoyl Ethanolamide], the “scaled lipid accumulation score” value under setting [5] was at most 0. As for `C[C@]12CC[C@@H]3c4ccc(OC(=O)c5ccccc5)cc4CC[C@H]3[C@@H]1CC[C@@H]2O` [Estradiol benzoate], the “scaled lipid accumulation score” value (library stock concentration: 5.3 mM) is at most 0.

Turning to `COc1ccc2c(c1)CCC1C2CC[C@@]2(C)C1CC[C@@H]2NCCCCCCN1C(=O)CCC1=O` (some centres not stated), under setting [1], the “scaled lipid accumulation score” value was 0.875 (active). `C[C@]12CC[C@@H]3c4ccc(OC(=O)c5ccccc5)cc4CC[C@H]3[C@@H]1CC[C@@H]2O` [Estradiol Benzoate]: the “scaled lipid accumulation score” value was at most 0 under setting [6] and 0.155 under setting [1]. For `COc1ccc2c(c1)CCC1C2CCC2(C)C(NCCCCCCN3C(=O)C=CC3=O)CCC12` (configuration not stated), the “scaled lipid accumulation score” value under setting [5] was at most 0 and the “scaled lipid accumulation score” value under setting [1] is 0.397.

Take `CN1c2cc(O)c(N=NC(N)=O)cc2CC1S(=O)(=O)O` (configuration not stated) [Carbazochrome sodium sulfonate (AC-17)]: the “scaled lipid accumulation score” value runs as follows: under setting [6], at most 0; under setting [1], at most 0. Take `c1ccc(CNc2nc(NCc3ccccc3)c3ccccc3n2)cc1`: the “scaled lipid accumulation score” value under setting [6] is 0.706 and the “scaled lipid accumulation score” value under setting [1] was 0.074.

Take `CC(=O)NCCCCCC(=O)O` [Acexamic acid]: the “scaled lipid accumulation score” value under setting [1] is 0.236.

Consider `CC(C)CCOc1ccc(NC(=S)Nc2ccc(OCCC(C)C)cc2)cc1` [Thiocarlide], for which the “scaled lipid accumulation score” value under setting [5] was at most 0. For the compound `CN1C(=O)CC[C@H]1c1cccnc1` [Cotinine (-)], the “scaled lipid accumulation score” value was at most 0. For the compound `CN1C(=O)CC[C@H]1c1cccnc1` [Cotinine], the “scaled lipid accumulation score” value by setting is: under setting [1], at most 0; (library stock concentration: 11.3 mM) at most -0.001. Take `CN1C(=O)CC[C@H]1c1cccnc1` [(-)-Cotinine]: the “scaled lipid accumulation score” value under setting [1] is ≤ 0 and 0.057. Consider `O=c1ccc2ccccc2o1` [Coumarin], for which the “scaled lipid accumulation score” value is, setting by setting: under setting [6], at most 0; under setting [1], ≤ 0 and 0.012. In the case of `O=c1ccc2cc(O)c(O)cc2o1` [Esculetin], the “scaled lipid accumulation score” value was at most 0. For the same compound, the “scaled lipid accumulation score” value under setting [1] is at most 0. On to `O=Nc1ccc2oc(=O)ccc2c1` [6-Nitroso-1,2-benzopyrone], for which the “scaled lipid accumulation score” value under setting [1] was 0.9 (active). Turning to `CC(C)n1c(/C=C/C(O)CC(O)CC(=O)O)c(-c2ccc(F)cc2)c2ccccc21` (configuration not stated) [Fluvastatin sodium salt], the “scaled lipid accumulation score” value was 0.403. `CC(C)n1c(/C=C/C(O)CC(O)CC(=O)O)c(-c2ccc(F)cc2)c2ccccc21` (configuration not stated) [Fluvastatin Sodium]: the “scaled lipid accumulation score” value runs as follows: under setting [6], 0.188; under setting [1], 0.219. In the case of `CC(C)n1c(/C=C/C(O)CC(O)CC(=O)O)c(-c2ccc(F)cc2)c2ccccc21` (configuration not stated) [fluvastatin], under setting [1], the “scaled lipid accumulation score” value was 0.549.

Consider `COc1cc(C)c(Cc2cnc(N)nc2N)cc1OC`, for which the “scaled lipid accumulation score” value under setting [1] is at most 0. For the compound `O=C(OCC(O)CO)c1ccccc1Nc1ccnc2cc(Cl)ccc12` (configuration not stated) [Glafenine hydrochloride], the “scaled lipid accumulation score” value was at most 0. Still for that read-out and setting: for `CCN(CC)Cc1cc(Nc2ccnc3cc(Cl)ccc23)ccc1O.Cl.Cl.O.O` [Amodiaquin dihydrochloride dihydrate] the value was 1.22 (active). As to `CCN(CC)CCCC(C)Nc1ccnc2cc(Cl)ccc12` (configuration not stated) [Chloroquine diphosphate], the “scaled lipid accumulation score” value is 0.679. Also, under setting [1], the “scaled lipid accumulation score” value was ≤ 0 and 0.428.

Take `Clc1ccc2c(N3CCN(CCCN4CCN(c5ccnc6cc(Cl)ccc56)CC4)CC3)ccnc2c1` [Piperaquine tetraphosphate tetrahydrate]: under setting [1], the “scaled lipid accumulation score” value is 0.316.

Turning to `CCN(CCO)CCCC(C)Nc1ccnc2cc(Cl)ccc12` (configuration not stated) [Hydroxychloroquine sulfate], the “scaled lipid accumulation score” value under setting [1] is 0.161. Regarding `CCN(CC)CCCC(C)Nc1ccnc2cc(Cl)ccc12` (configuration not stated) [Chloroquine phosphate], the “scaled lipid accumulation score” value (library stock concentration: 6.3 mM) was 0.285. As to `O=C(OCC(O)CO)c1ccccc1Nc1ccnc2cc(Cl)ccc12` (configuration not stated) [Glafenine], the “scaled lipid accumulation score” value under setting [1] is at most 0.

Take `Cc1nc2cc3nc(-c4cccs4)cnc3cc2n1C`: the “scaled lipid accumulation score” value under setting [6] is at most 0. In the case of `Cc1csc(-c2nnc(Nc3ccc(Oc4ncccc4-c4ccnc(N)n4)cc3)c3ccccc23)c1`, the “scaled lipid accumulation score” value reads like this: under setting [6], at most 0; under setting [1], at most 0.

As to `CCCCCCCCCCCCCCCCC/C=C/C(=O)O` [.DELTA.2-trans Eicosenoic Acid], the “scaled lipid accumulation score” value under setting [5] was at most 0. Consider `O=c1oc(-c2ccc(C(F)(F)F)cc2)nn1Cc1cc(Cl)ccc1O`, for which the “scaled lipid accumulation score” value under setting [1] was 0.172. `O=C(Nc1ccc([N+](=O)[O-])cc1Cl)c1cc(Cl)ccc1O` [Niclosamide] [listing 1 of 2 here]: the “scaled lipid accumulation score” value was 0.776.

As to `O=C(Nc1cc(C(F)(F)F)cc(C(F)(F)F)c1)c1cc(Cl)ccc1O` [listing 1 of 3 here], under setting [1], the “scaled lipid accumulation score” value is 1.61 (active).

Take `O=C(Nc1ccccc1)c1cc([N+](=O)[O-])ccc1Cl`: the “scaled lipid accumulation score” value is, setting by setting: under setting [5], at most 0; under setting [6], 0.023; under setting [1], ≤ 0 and 0.358 and 0.105.

For the compound `O=C(Nc1cc(C(F)(F)F)cc(C(F)(F)F)c1)c1cc(Cl)ccc1O` [listing 2 of 3 here], the “scaled lipid accumulation score” value under setting [1] is 1.1 (active).

Consider `O=C(Nc1ccc([N+](=O)[O-])cc1Cl)c1cc(Cl)ccc1O` [Niclosamide] [listing 2 of 2 here], for which the “scaled lipid accumulation score” value reads like this: (library stock concentration: 6.1 mM) 1.15 (active); under setting [1], 1.08 (active).

Consider `O=C(Nc1ccccc1)c1ccccc1O` [Salicylanilide], for which the “scaled lipid accumulation score” value is at most 0 under setting [6], 0.019 (library stock concentration: 9.4 mM) and 0.041 under setting [1]. Turning to `Cc1oncc1C(=O)Nc1ccc(C(F)(F)F)cc1` [Leflunomide], the “scaled lipid accumulation score” value is at most 0. Further, the “scaled lipid accumulation score” value under setting [2] was 0.045. Moreover, the “scaled lipid accumulation score” value under setting [3] was at most 0. Moreover, the “scaled lipid accumulation score” value under setting [4] was at most 0. Also, the “scaled lipid accumulation score” value under setting [6] is at most 0.

In the case of `O=C(Nc1cc(C(F)(F)F)cc(C(F)(F)F)c1)c1cc(Cl)ccc1O` [IKK-2 Inhibitor V], the “scaled lipid accumulation score” value under setting [6] was at most 0. Still for that read-out and setting: then `O=C(Nc1cc(C(F)(F)F)cc(C(F)(F)F)c1)c1cc(Cl)ccc1O` [listing 3 of 3 here], with 0.722.
